The values that follow come from ChEMBL document CHEMBL4808148, “HDAC6 screening dataset using tau-based substrate in an enzymatic assay yields selective inhibitors and activators” (2021).

“And” between values parts separate entries of the source, which are not always exact repeats. Identical values can stand only once. About 150 (2.7%) of roughly 5,600 compounds showed an effect of 50% or more. Many of the other results were omitted from the sample, so strong results are more common in it than they were. Starred links: 1 amine or outer side, 2 acyl side, 3 side chain; linkers in the order of their positions; H or OH if unused. Positions of bridges follow the written chain, without caps; N, C: chain ends. Non-standard residues stand in square brackets, D forms with d. Residues, ends and D or L forms follow the SMILES beside them. ξ: configuration not given here. *: point of attachment. hTyr(3S-OH,4S-OH,3'-OSO3H) = N[C@H](C(=O)O)[C@H](O)[C@@H](O)c1ccc(O)c(OS(=O)(=O)O)c1; Orn(4R-OH,5R-OH) = O=C([C@H](C[C@@H](O)[C@@H](O)N[*:3])N[*:1])[*:2]; Pro(3S-OH,4S-Me) = C[C@H]1CN[C@H](C(=O)O)[C@H]1O; X1 = CCCCCOc1ccc(-c2cc(-c3ccc(C(=O)*)cc3)no2)cc1; Gln(3R-OH) = NC(=O)C[C@@H](O)[C@H](N)C(=O)O; Hyp = O=C(O)[C@@H]1C[C@@H](O)CN1; ξThr(3R) = C[C@@H](O)C(N)C(=O)O

The target in test [1] is T1, Protein deacetylase HDAC6 (Homo sapiens) (UniProt Q9UBN7).
T1 sequence (whole entry): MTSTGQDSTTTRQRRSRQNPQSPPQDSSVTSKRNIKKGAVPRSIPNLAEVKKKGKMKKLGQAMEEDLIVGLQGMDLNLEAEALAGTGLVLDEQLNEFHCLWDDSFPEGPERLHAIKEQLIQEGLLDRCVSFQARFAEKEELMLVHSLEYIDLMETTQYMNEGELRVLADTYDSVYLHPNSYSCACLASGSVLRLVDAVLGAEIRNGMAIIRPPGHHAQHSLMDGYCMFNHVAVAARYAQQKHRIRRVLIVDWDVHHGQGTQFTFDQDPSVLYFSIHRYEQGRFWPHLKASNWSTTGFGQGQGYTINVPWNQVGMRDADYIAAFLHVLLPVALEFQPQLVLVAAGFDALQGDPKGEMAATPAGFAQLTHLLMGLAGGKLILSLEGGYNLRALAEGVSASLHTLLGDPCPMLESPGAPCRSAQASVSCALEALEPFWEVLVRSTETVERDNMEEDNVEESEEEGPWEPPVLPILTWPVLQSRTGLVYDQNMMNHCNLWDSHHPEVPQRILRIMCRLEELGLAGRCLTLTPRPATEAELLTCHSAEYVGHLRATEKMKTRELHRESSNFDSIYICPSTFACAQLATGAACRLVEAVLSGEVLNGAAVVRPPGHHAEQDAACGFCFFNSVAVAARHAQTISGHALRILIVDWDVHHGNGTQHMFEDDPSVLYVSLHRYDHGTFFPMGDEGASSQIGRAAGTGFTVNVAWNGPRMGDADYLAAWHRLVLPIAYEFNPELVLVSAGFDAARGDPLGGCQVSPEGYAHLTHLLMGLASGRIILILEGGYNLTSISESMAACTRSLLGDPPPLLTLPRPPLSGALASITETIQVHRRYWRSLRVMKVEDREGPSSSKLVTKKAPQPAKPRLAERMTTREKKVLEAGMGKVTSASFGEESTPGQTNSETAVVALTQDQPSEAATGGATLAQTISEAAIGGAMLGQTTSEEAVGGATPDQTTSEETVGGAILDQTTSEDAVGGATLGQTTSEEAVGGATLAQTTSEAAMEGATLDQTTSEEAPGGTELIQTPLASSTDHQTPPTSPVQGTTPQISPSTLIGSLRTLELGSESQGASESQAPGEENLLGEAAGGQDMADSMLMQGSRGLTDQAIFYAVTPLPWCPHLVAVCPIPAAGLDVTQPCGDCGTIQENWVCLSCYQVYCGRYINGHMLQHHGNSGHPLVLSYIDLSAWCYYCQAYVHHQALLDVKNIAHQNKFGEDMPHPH
The following applies: at 10 µM.

Test [2] addresses Protein deacetylase HDAC6 (Homo sapiens) (UniProt Q9UBN7). To be noted: at 10 µM. This is another data set of the same source.

Take `CCCCCOc1ccc(-c2cc(-c3ccc(C(=O)N[C@H]4C[C@@H](O)[C@@H](O)NC(=O)[C@@H]5[C@@H](O)[C@@H](C)CN5C(=O)[C@H]([C@H](O)CC(N)=O)NC(=O)[C@H]([C@H](O)[C@@H](O)c5ccc(O)c(OS(=O)(=O)O)c5)NC(=O)[C@@H]5C[C@@H](O)CN5C(=O)C([C@@H](C)O)NC4=O)cc3)no2)cc1` (stereo partly drawn) (X1-[Orn(4R-OH,5R-OH)][ξThr(3R)][Hyp][hTyr(3S-OH,4S-OH,3'-OSO3H)][Gln(3R-OH)][Pro(3S-OH,4S-Me)]; lactam 1-C): in test [1], the inhibition – broadly, the drop in the measured response relative to a control, in per cent – is 4.51%. The same measure, in the same setting: then `CNC(=O)N(C)N=O`, with -4.29%. On the same count and under the same terms, under `CCS(=O)(=O)N(C)[C@H]1c2cc(C#N)ccc2OC(C)(C)[C@@H]1O` stands -5.99%.

Consider `CC(=O)Oc1ccccc1C(=O)Nc1ncc([N+](=O)[O-])s1`, for which, in test [1], the inhibition is 98.3%.

In the case of `CNC[C@@H]1CC[C@@H](N)[C@H](O[C@H]2[C@H](O)[C@@H](O[C@H]3OC[C@](C)(O)[C@H](NC)[C@H]3O)[C@H](N)C[C@@H]2N)O1`, in test [1], the inhibition was -3.43%. With “gallium-triquinolin-8-olate, CHEMBL4303465”, the inhibition in test [2] was 8.35%. As to `COCc1nnc(N2CC(Oc3ccc(F)cc3Cl)C2)n1-c1ccc(OC)nc1`, the inhibition in test [1] is -0.3%. Same read-out and setting: then `Cn1c(/C=C/C(=O)NO)ccc1/C=C/C(=O)c1cccc(F)c1`, with 76.3%; and `CCOCc1cc(OC)c(-c2ccc(C[C@H](NC(=O)c3c(F)cccc3F)C(=O)O)cc2)c(OC)c1`, with -3.54%. Same read-out and setting: under `Nc1ncnc2c1c(-c1ccc(Oc3ccccc3)cc1)nn2C1CCCC1` stands -1.59%; under `CCC(CC)O[C@@H]1C=C(C(=O)O)C[C@H](N)[C@H]1NC(C)=O`, 0.57%.

`Cc1oc(-c2ccccc2)nc1CCOc1ccc(CC2SC(=O)NC2=O)c2sccc12` (centres undefined): the inhibition in test [1] is -4.87%.

On to `N#Cc1cc(-c2n[nH]c(-c3ccncc3)n2)ccn1`, for which the inhibition in test [1] came out at 61.8%. The same measure, in the same setting: then `CSc1nc2ccc3nc(NC(=O)C(c4ccccc4)c4ccccc4)sc3c2s1`, with -1.3%. For `CO/N=C(\C(=O)N[C@@H]1C(=O)N2C(C(=O)O)=C(C)CS[C@H]12)c1csc(N)n1`, the inhibition in test [1] turned out to be 1.72%. Take GADOTERIDOL, CHEMBL1200593: the inhibition in test [2] was -0.37%. On the same count and under the same terms, then PHENYLMERCURIC ACETATE, CHEMBL1333953, with 62%. With Miriplatin, CHEMBL4303713, in test [2], the inhibition is -1.16%. On to `Cc1cc(O)c2c(c1)C(=O)c1cc(O)cc(O)c1C2=O`, for which the inhibition in test [1] came to 90.2%. Same read-out and setting: then `NC[C@H]1O[C@H](O[C@H]2[C@H](O)[C@@H](O[C@H]3O[C@H](CO)[C@@H](O)[C@H](N)[C@H]3O)[C@H](N)C[C@@H]2N)[C@H](N)C[C@@H]1O`, with -5.82%.

`CCOC(=O)[C@H](CCc1ccccc1)N[C@@H](C)C(=O)N1Cc2cc(OC)c(OC)cc2C[C@H]1C(=O)O`: the inhibition in test [1] was -3.25%. The same measure, in the same setting: under `C[C@H]1N=C(N(C)C)N=C(N)N1` stands -1.55%; under `C[C@H]1O[C@@H](O[C@H]2CC[C@@]3(C)[C@H](CC[C@@H]4[C@@H]3C[C@@H](O)[C@]3(C)[C@@H](C5=CC(=O)OC5)CC[C@]43O)C2)C[C@H](O)[C@@H]1O[C@H]1C[C@H](O)[C@H](O[C@H]2C[C@H](O)[C@H](O[C@@H]3O[C@H](CO)[C@@H](O)[C@H](O)[C@H]3O)[C@@H](C)O2)[C@@H](C)O1`, -2.28%; under `O=C1c2cccc(O)c2C(=O)c2c(O)cc(CO)cc21`, 5.42%.

Turning to `CN(C)CCCSc1ccccc1NC(=O)/C=C/c1ccccc1`, the inhibition in test [1] is 92.4%. Still for that read-out and setting: then `COCCN1CCN(Cc2ccc(-c3n[nH]c4c3C(=O)c3c(NC(=O)NN5CCOCC5)cccc3-4)cc2)CC1`, with -4.17%; and `COc1ccc(Nc2ccn(-c3ccccc3)n2)cc1`, with 66.8%. Same read-out and setting: then `Cc1ccc(-c2nn(C(C)(C)CNC(=O)c3ncccc3C)c3ncnc(N)c23)cc1`, with 6.88%; and `O=C(NCc1cccc(O)c1)Nc1nc(-c2ccncc2)cs1`, with -5.89% and -0.86%. On the same count and under the same terms, then `CCOC(=O)Nc1nc2ccccc2[nH]1`, with 20.3%; and `O=C(CC1CC(c2ccc(F)cc2F)=NO1)N1CCOCC1` (racemic), with 64.3%. `Cc1oc2ccccc2c1CNC(=O)NCc1cccs1`: the inhibition in test [1] was 2.62%.

In the case of `NC1CCC(N[C@@H]2C[C@H]2c2ccccc2)CC1` (some centres undefined), in test [1], the inhibition was -0.23%. Consider `CCc1nc2c(C)nc(C)cc2n1-c1ccc(CCNC(=O)NS(=O)(=O)c2ccc(C)cc2)cc1`, for which the inhibition in test [1] was -2.18%. In the case of `N#CC(c1ccccc1)(c1ccccc1)c1ccccc1Cl`, the inhibition in test [1] turned out to be -3.49%. The same measure, in the same setting: under `CC(C)Oc1ccc(-c2cnc3c(-c4ccnc5ccccc45)cnn3c2)cc1` stands -1.97%; under `O=c1c2c[nH]c3ccccc3c-2nn1-c1ccc(Cl)cc1`, 37.8%; under `CCOC(=O)Nc1ccc(NCc2c(C)cc(C)cc2C)cc1N`, -1.7%. On to `c1cnc(NCc2ccc(CNc3ncccn3)cc2)nc1`, for which the inhibition in test [1] was 0.03%. On the same count and under the same terms, under `CN(C)c1cc(CNCC(C)(C)C)c(O)c2c1C[C@H]1C[C@H]3[C@H](N(C)C)C(O)=C(C(N)=O)C(=O)[C@@]3(O)C(O)=C1C2=O` stands -4.38%; under `O=c1c(O)c(-c2ccc(O)c(O)c2)oc2cc(O)cc(O)c12`, 49.9%. `CS(=O)(=O)c1ccc(-c2cn3ccccc3n2)cc1`: in test [1], the inhibition is 78.9%. For the molecule `COc1cc(CNC(=O)CCCC/C=C/C(C)C)ccc1O`, the inhibition in test [1] came out at -2.58%. `Cn1c(COc2ccc(CC3SC(=O)NC3=O)cc2)nc2ccccc2c1=O` (centres undefined): in test [1], the inhibition was 6.76%.
